Among all 24,000 compounds or so, fewer than 10 were called active. About 9% were inconclusive and are not listed. Not all results are given here. A number with no mark means an inactive call.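 Rule for the calls: active = fluorescent ligand binding to cells raised by more than 40% of the manganese-induced maximum; inconclusive = compound's own fluorescence above 85% of the ligand control signal; inactive = the rest.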

Sequence of Integrin alpha-4 (Homo sapiens) (P13612 whole entry, looked up): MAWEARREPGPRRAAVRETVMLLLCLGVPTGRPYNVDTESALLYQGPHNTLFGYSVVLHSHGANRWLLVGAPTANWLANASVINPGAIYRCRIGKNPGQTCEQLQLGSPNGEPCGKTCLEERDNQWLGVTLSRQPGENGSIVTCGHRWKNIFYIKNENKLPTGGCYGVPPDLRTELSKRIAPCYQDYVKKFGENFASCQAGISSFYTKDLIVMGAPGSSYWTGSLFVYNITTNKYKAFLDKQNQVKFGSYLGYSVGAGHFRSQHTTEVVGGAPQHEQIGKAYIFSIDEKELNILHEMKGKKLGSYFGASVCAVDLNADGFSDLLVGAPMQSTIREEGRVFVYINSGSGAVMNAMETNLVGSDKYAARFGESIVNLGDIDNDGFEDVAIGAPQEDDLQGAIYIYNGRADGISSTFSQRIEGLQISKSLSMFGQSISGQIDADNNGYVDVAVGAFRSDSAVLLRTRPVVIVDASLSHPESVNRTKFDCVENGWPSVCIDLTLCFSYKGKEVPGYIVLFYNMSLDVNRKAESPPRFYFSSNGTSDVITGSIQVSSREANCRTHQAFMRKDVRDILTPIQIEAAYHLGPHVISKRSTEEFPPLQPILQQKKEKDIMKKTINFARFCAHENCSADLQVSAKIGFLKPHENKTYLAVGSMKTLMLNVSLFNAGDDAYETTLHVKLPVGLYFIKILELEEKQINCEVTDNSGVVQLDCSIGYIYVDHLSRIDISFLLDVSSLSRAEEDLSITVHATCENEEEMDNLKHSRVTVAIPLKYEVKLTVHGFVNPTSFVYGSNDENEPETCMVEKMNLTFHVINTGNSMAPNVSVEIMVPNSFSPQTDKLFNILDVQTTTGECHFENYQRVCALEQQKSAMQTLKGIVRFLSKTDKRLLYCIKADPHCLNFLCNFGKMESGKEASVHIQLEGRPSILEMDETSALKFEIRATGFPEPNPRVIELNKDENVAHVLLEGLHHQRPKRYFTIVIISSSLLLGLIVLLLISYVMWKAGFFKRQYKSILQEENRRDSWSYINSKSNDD

This experiment addresses Integrin alpha-4 (Homo sapiens) (UniProt P13612). In words: increased LDV-FITC ligand binding on VLA-4 – Jurkat cells, flow cytometry, primary screen (AID 528).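 Note: 0% = ligand binding without compound and 100% = manganese-stimulated maximal binding.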 The following applies: active compounds read high, screened at 10 µM (by protocol).
As for `Cc1ccccc1S(=O)(=O)Cc1ccc(C(=O)NCCN2CCCCC2C)o1` (stereo not drawn), the activation was -1%.
`Nc1c(C(=O)NCc2ccccc2)nnn1Cc1cccc(Cl)c1`: the activation was -4%.
As for `CCCCCOC(=O)C1=C(C)Nc2nnnn2C1c1ccc(OC)c(OC)c1OC` (stereo not drawn), the activation was -4%.
Under `CCC(=O)N1c2ccc(S(=O)(=O)CCC(=O)N3CCN(c4ccccc4)CC3)cc2CC1C` (stereo not drawn) stands -5%.
Under `COc1ccc(OC)c(CNC(=O)CCc2nc(-c3cccs3)no2)c1` stands 2%; under `Cc1ccccc1NC(=O)c1ccccc1`, -14.5%.
For `CCOC(=O)N1CCC(NC(=O)CCc2cn(C)c3ccccc23)CC1`, the activation is 8%.
With `COc1cc2[nH]c(=S)n(Cc3ccc(C)o3)c(=O)c2cc1OC`, the activation is 0%.
As for `CCOC(=O)CNC(=O)CN1C(=O)CCSc2ccccc21`, the activation was 6%.
Next, `CCOC(=O)c1ccc(CS(=O)c2ccc(Cl)cc2)o1` (stereo not drawn): 4%; `COC(=O)C1=C(C)OC(N)=C(C#N)C1c1cc(OC)ccc1OC` (stereo not drawn): -3%.
With `Cc1ccc(NC(=O)C2CC(c3ccc(F)cc3)=NO2)cc1` (stereo not drawn), the activation is 3%.
Under `CCc1c(C)c2c(C)[nH]nc2oc1=O` stands -1%; under `CC12COC3(C(=O)Nc4ccc(Cl)cn4)CC1CCC32C` (stereo not drawn), 5%; under `Cc1ccc(S(=O)(=O)NCC(=O)N(CC(=O)NC2CCCCC2)Cc2ccco2)cc1`, 2%.
Consider `O=C1Nc2c(Br)cc(Br)cc2C1(O)N1CCOCC1` (stereo not drawn), for which the activation is 9%.
Next, `CCOC(=O)N1CCN(C(=O)C2CC(c3ccc(F)cc3)=NO2)CC1` (stereo not drawn): 6%; `Clc1ccc(Cc2nn3c(-c4ccncc4)nnc3s2)cc1`: 2%.
Consider `CCOCCc1c(O)nc(SCC(=O)NCc2ccco2)[nH]c1=O`, for which the activation was -1%.
Under `COc1cccc(C(=O)Nc2c3c(nn2-c2cccc(C)c2C)CS(=O)(=O)C3)c1OC` stands -3%.
Regarding `COc1ccc2oc(=O)c(C(=O)N3CCN(c4ccccc4F)CC3)cc2c1`, the activation is 3.5%.
Turning to `CCOc1ccccc1NC(=O)C1CCN(S(=O)(=O)c2c(C)nn(C)c2C)CC1`, the activation is 2%.
Consider `COc1ccc(CCNC(=O)CCCCn2c(=O)[nH]c3ccccc3c2=O)cc1OC`, for which the activation was 4%.
Turning to `C#CC(C)(C)NC(=O)CSc1nc2c(c(=O)n(C)c(=O)n2C)n1CCCC`, the activation was 8%.
Consider `CCCS(=O)(=O)N1CCCC(C(=O)N2CCN(c3ccccc3)CC2)C1` (stereo not drawn), for which the activation is 0%.
For the compound `CCOC(=O)C1CCCN(C(=O)C2CCN(c3nnc(-n4cccc4)s3)CC2)C1` (stereo not drawn), the activation is -1%.
Consider `CCOC(=O)N1CCC(Nc2c(NCCCN3CCN(c4ccc(OC)cc4)CC3)c(=O)c2=O)CC1`, for which the activation is -4%.
For the compound `COC(=O)c1ccc(NC(=O)CSc2nnc(Cc3cccn3C)n2-c2ccc(F)cc2)cc1`, the activation is -4%.
On to `Cc1noc(C)c1S(=O)(=O)N(CC(=O)Nc1ccc2c(c1)OCCO2)c1ccc(C(C)C)cc1`, for which the activation is -8%.
As to `Cn1c(C(=O)N2CCC(C(N)=O)CC2)cc2c(=O)n(C)c3ccccc3c21`, the activation was -1%.
For the compound `O=C(Nc1ccccc1C(=O)N1CCOCC1)C1CCC(=O)N1C1CCCC1` (stereo not drawn), the activation was 8%.
Next, `CN1CCN(S(=O)(=O)c2ccc3[nH]cc(C(=O)O)c(=O)c3c2)CC1`: 2%; `Cc1ccnc(N2C(=O)c3ccccc3C2Nc2ccc3c(c2)OCCO3)c1` (stereo not drawn): -5%.
For `COCCCNC(=O)c1ccc(CNS(=O)(=O)c2ccc(NC(C)=O)cc2)cc1`, the activation is -3.5%.
On to `Cc1nc(N2CCN(c3ncccn3)CC2)c2oc3ccccc3c2n1`, for which the activation was -3.5%.
Take `CC(C)OCCCNC(=O)C1CC(=O)N(C2CCCCCCC2)C1` (stereo not drawn): the activation was -1%.
As for `Cc1ccc(S(=O)(=O)N2CCCC2CO)cc1` (stereo not drawn), the activation is 5%.
For the compound `COc1ccc(C(=O)NC(=O)CSc2nnc(-c3ccco3)n2-c2ccccc2)cc1`, the activation is 1.3%.
For the compound `Cc1ccccc1CN1CCN(C(=O)c2cccc(F)c2)CC1`, the activation is 4%.
`CC1CCN(Cc2nc3c(c(=O)n(C)c(=O)n3C)n2Cc2cccc3ccccc23)CC1`: the activation was 2%.
Regarding `CCOc1nc(OCC)nc(-n2cc(-c3ccccc3)nn2)n1`, the activation was 2%.
Consider `FC(F)Oc1ccccc1C1CC(c2ccc(Br)s2)Nc2ncnn21` (stereo not drawn), for which the activation was 3%.
Consider `Cc1cc(Nc2cccc(F)c2)n2ncnc2n1`, for which the activation was -0.5%.
Next, `O=C(c1ccco1)N1CCN(C(=O)c2ccc(COc3ccc(F)cc3)o2)CC1`: 0%.
With `Cn1c(CNC(=O)C(C)(C)C)nc2ccccc21`, the activation was -3%.
For `Cc1cc(NS(=O)(=O)c2ccccc2)no1`, the activation is 5.5%.
On to `CCOC(=O)c1cn(CC(=O)Nc2ccc(C(C)C)cc2)nn1`, for which the activation is -2%.
In the case of `Cc1cccc(C)c1NC(=O)N1CC=C(n2c(=O)[nH]c3ccccc32)CC1`, the activation was 0%.
In the case of `Cc1ccc(S(=O)(=O)n2nc(OC(=O)C(C)(C)C)cc2N)cc1`, the activation is 4%.
Under `CCOC(=O)c1c(C)c(C(=O)NCCc2ccc(S(N)(=O)=O)cc2)c(C)n1CC` stands 16%; under `O=C(O)C1C2C=CC(C2)C1C(=O)N1CCN(CCO)CC1` (stereo not drawn), -2%; under `Cc1cnc(C(=O)OCC(=O)Nc2ccc(Cl)cc2Cl)cn1`, 3%.
For the compound `CCOC(=O)Cn1c(CN(Cc2ccccc2)Cc2ccccc2)nc2c1c(=O)[nH]c(=O)n2C`, the activation was -5%.
For `O=S(=O)(O)CCN1CCOCC1`, the activation was -6%.
Turning to `O=C(NC1CCCCC1)C1CCCN(S(=O)(=O)c2cccs2)C1` (stereo not drawn), the activation is -10.5%.
With `COc1ccc(C(=O)NCc2cn3ccccc3n2)cc1`, the activation was -2%.
Consider `Cc1ccccc1NC(=O)Cc1nnc(SCC(=O)N2CCN(c3ccccc3)CC2)n1C`, for which the activation is 0.5%.
Under `CC(C)CCNC(=O)CCNS(=O)(=O)c1ccc(Cl)cc1` stands -2.7%; under `COc1ccccc1-c1c(C)nn2c(C)c(C(C)=O)cnc12`, -2%.
For the compound `COc1cccc(OCC(O)CN2CCN(CCO)CC2)c1` (stereo not drawn), the activation is 3.3%.
Take `CCCC(=O)Nc1cccc(-c2cn3ccsc3n2)c1`: the activation was 3%.
Turning to `Cc1noc(C)c1S(=O)(=O)NCCc1ccc(S(N)(=O)=O)cc1`, the activation was 3%.
For `CC(=O)N(CC1CCCO1)C1(C(=O)NC2CCCC2)CCCCC1` (stereo not drawn), the activation was 0%.

The record behind these values is PubChem BioAssay AID528 (NMMLSC, 2006).
